Measured values published in PubChem BioAssay AID2314 (National Center for Advancing Translational Sciences (NCATS), 2010).
“And” between values parts separate entries of the source, which are not always exact repeats. Equal entries are not always repeated. Hit rate of the full screen: of about 300,000 compounds, about 37,000 (12%) were called active. Cut-off read from the data, not from the text of the source: active = max response mostly above about 13% (no sharp cut-off); inactive = mostly below about 14%. The list comes from a sample in which actives are over-represented; it also holds similar structures and randomly drawn compounds. More than one record can exist for a structure, and the calls need not agree.

Test: Cycloheximide Counterscreen for Small Molecule Inhibitors of Shiga Toxin; note: read at 38.3 µM for the half of the compounds with a filed dose; 0% is about no effect
Details: cell reporter, cycloheximide protein synthesis inhibition counterscreen; stronger effect = higher value

Row | SMILES | max response
1 | CC(=N\NC(=O)c1cc(Br)ccc1O)/C(=N/O)C(=O)Nc1ccccc1 | 23.2% (active)
2 | COCCCNC(=S)NCCNc1nc2cc(C)c(C)cc2cc1C#N | 26% (inactive)
3 | Cc1cc(C)nc(N/N=C/c2c(CO)cnc(C)c2O)n1 | -2.74% (inactive)
4 | COc1ccc(CCNC(=O)CN2C(=O)COc3ccc(S(=O)(=O)N4CCCC4)cc32)cc1OC | -2.34% (inactive)
5 | CCC1CCCCN1C(=S)Nc1ccc(S(=O)(=O)Nc2ncccn2)cc1 (centres undefined) | -2.13% (inactive)
6 | COc1cccc(NC(=O)N2CCCC2C(=O)NC2CCCCC2)c1 (centres undefined) | -2.55% (inactive)
7 | Cc1cc(C)nc(NC(=O)c2cccc([N+](=O)[O-])c2)c1 | -2.71% (inactive)
8 | Cc1ccccc1Cn1c2ccccc2c2cnn(CC(=O)NCc3ccco3)c(=O)c21 | 1.52% (inactive)
9 | CN(Cc1ccc(F)cc1Cl)S(=O)(=O)c1cccs1 | 15.3% (inactive)
10 | COc1ccccc1N(CC(=O)Nc1ccccc1C(=O)N1CCCC1)S(C)(=O)=O | -4.06% (inactive)
11 | Cc1cc(C(=O)N/N=C\C(Br)=C\c2ccccc2)c(C)o1 | 32.4% (active)
12 | Cn1c(=NC(=O)c2ccc3c(c2)OCCO3)sc2cc(S(C)(=O)=O)ccc21 | 3.13% (inactive)
13 | Cc1cccc(N2CCN(C(C)C(=O)N3CCc4ccccc43)CC2)c1C (centres undefined) | -5.33% (inactive)
14 | CCOC(=O)c1cc2c(=O)[nH]c(C(Cl)(Cl)Cl)nc2o1 | 7.51% (inactive)
15 | CCCCNc1ccc(C(=O)Nc2cccc(C)n2)cc1[N+](=O)[O-] | 12.7% (active)
16 | CC1CN(C(=O)CCC(=O)NC2CCN(Cc3ccccc3)CC2)c2ccccc2O1 (centres undefined) | -2.34% (inactive)
17 | Cc1ccc(-n2c(SCC(=O)NCCC3=CCCCC3)nc3n[nH]c(C)c3c2=N)cc1Cl | -7.25% (inactive)
18 | O=C(N/C(=C\c1ccc([N+](=O)[O-])cc1)C(=O)N1CCCCC1)c1ccco1 | -1.29% (inactive)
19 | Cc1cc(NC(=O)CN2CCCCC2C)nc2c1c(=O)oc1ccccc12 (centres undefined) | 0.268% (inactive)
20 | O=C(Nc1ccccc1F)c1ccccc1-c1ccc(C(F)(F)F)cc1 | -2.22% (inactive)
21 | COc1cccc(N(CC(=O)Nc2cccc(N(C)S(C)(=O)=O)c2)S(C)(=O)=O)c1 | -2.16% (inactive)
22 | COc1ccc(CCNC(=O)CCc2cn(C)c3ccccc23)c(OC)c1 | 0.538% (inactive)
23 | O=C(Nc1ccc(Cl)cn1)c1cnn2cccnc12 | 58.9% (active)
24 | COc1ccc2c(c1OC)C(=O)OC2Nc1nc(-c2ccccc2)cs1 (centres undefined) | 38.5% (active)

Row | SMILES | max response
25 | O=C(/C=C/c1ccccc1)N/C(=C/c1ccccc1)C(=O)Nc1ccccc1O | 8.16% (inactive)
26 | C/C(=N/OC(=O)c1ccc(Br)cc1)c1ccc(C)cc1 | 4.97% (inactive)
27 | N#Cc1ccsc1NC(=O)CN1CCN(S(=O)(=O)c2cc(Cl)ccc2Cl)CC1 | -2.08% (inactive)
28 | CCOc1ccc2nc(N(CCN(C)C)C(=O)c3ccc4ccccc4c3)sc2c1 | 8.51% (inactive)
29 | O=C(Nc1ccc(S(=O)(=O)N2CCc3ccccc3C2)cc1)c1ccccc1 | -1.47% (inactive)
30 | CC1=C(C(=O)NC2CC(C)(C)Cc3c2cnn3-c2ccc(C)cc2)OCCO1 (centres undefined) | 10.7% (inactive)
31 | CCn1cc(/C=C(\NC(=O)c2ccc(C)cc2)C(=O)NCCN2CCOCC2)c2ccccc21 | -1.13% (inactive)
32 | CCCCn1c(N)c(N(CC)C(=O)c2ccccc2C(F)(F)F)c(=O)[nH]c1=O | -3.22% (inactive)
33 | Cc1cc2oc(=O)cc(CN3CCN(S(=O)(=O)c4cccs4)CC3)c2cc1C(C)C | -2.14% (inactive)
34 | COc1ccc(N2C(=O)c3ccccc3NC2c2ccc(OC)c(CN3CCOCC3)c2)cc1 (centres undefined) | 28.2% (active)
35 | Cc1cc(S(=O)(=O)NC2CCCC2)ccc1-n1cnnn1 | -1.68% (inactive)
36 | CCC(C(=O)NCc1cccnc1)n1nc(C)c2sc3ccccc3c2c1=O (centres undefined) | -10.2% (inactive)
37 | Cn1c(=N)n(CC(O)c2cccs2)c2ccccc21 (centres undefined) | -3.56% (inactive)
38 | Cc1nnc(SCc2ccc(C(=O)c3ccc(Cl)cc3)o2)n1-c1ccccc1 | 6.81% (inactive)
39 | COc1ccc(CN2C3CCCC2CC(NC(=O)c2cccc(F)c2)C3)cc1 (centres undefined) | -1.01% (inactive)
40 | O=C(c1ccccc1)C(Cn1cncn1)C(Sc1ccccc1)c1ccccc1 (centres undefined) | -6.69% (inactive)
41 | CCOc1ccc2c(c1)c(=O)c(S(=O)(=O)c1ccc(C)cc1)cn2CC | -0.573% (inactive)
42 | CCOc1ccc(S(=O)(=O)N2CCC(C(=O)NCc3ccccn3)CC2)cc1Cl | -1.51% (inactive)
43 | Cn1c(CNC(=O)C(C)(C)C)nc2ccccc21 | -0.534% (inactive)
44 | CC(NC(=O)COC(=O)c1ccc2c(c1)OCO2)c1ccccc1 (centres undefined) | 7.94% (inactive)
45 | CSc1nc(-c2ccco2)nn1C(=O)CCc1ccccc1 | -3.44% (inactive)
46 | CC(=NCc1ccco1)c1c(C(F)(F)F)[nH]n(-c2nc3ccccc3s2)c1=O | 48.5% (active)
47 | CC(C)CC(CCc1ccccc1)OS(N)(=O)=O (centres undefined) | 2.53% (inactive)
48 | COc1ccc(/C(N)=N/OC(=O)Oc2ccccc2)cc1 | -4.11% (inactive)

Row | SMILES | max response
49 | Cc1n[nH]c(=O)nc1N/N=C/c1cccs1 | 25.7% (active)
50 | CCOc1cc(/C=N/NC(=O)c2cc(-c3ccccc3)nc3ccccc23)ccc1O | 17.7% (active)
51 | O=C(Cn1c[n+](CC(=O)c2ccc([N+](=O)[O-])cc2)cn1)c1ccc([N+](=O)[O-])cc1 | 1.46% (inactive) and 22.2% (active)
52 | COC(=O)CCCCCN1C(=O)NC(c2ccc(-c3ccccc3)cc2)C(C(=O)OCc2ccccc2)=C1C (centres undefined) | -3.62% (inactive)
53 | Cc1ccc(-c2nc3ccccc3[nH]c2=O)cc1 | 24.9% (active)
54 | C/C(=N\NC(=S)Nc1ccc(C)cc1)c1cc2ccccc2o1 | 20.6% (active)
55 | CCCNC(=O)CCc1c(C)nc2c(c(C)nn2-c2ccc(C)cc2)c1C | -2.97% (inactive)
56 | CCCC(=O)Nc1ccc(C(=O)N/N=C/c2ccc[nH]2)cc1 | 7.57% (inactive)
57 | CCC(Sc1nncn1C)C(=O)Nc1nnc(-c2ccc(Cl)cc2)s1 (centres undefined) | 11.6% (inactive)
58 | O=C(c1nnc(-c2ccc(Cl)cc2)o1)C1CCCC1 | 15.5% (active)
59 | O=C(Nc1ccc2c(c1)OCCO2)c1ccncc1 | 33.1% (active)
60 | CC(=O)Nc1ccc(NC(=O)CN2CCCC(C)C2)c(Cl)c1 (centres undefined) | 22.7% (active)
61 | CC(NC(=O)C(=O)Nc1nccs1)c1ccccc1 (centres undefined) | -0.875% (inactive)
62 | O=C(NCc1ccccc1)c1ccc(S(=O)(=O)Nc2cccc(C(F)(F)F)c2)cc1 | 2.15% (inactive)
63 | NS(=O)(=O)c1ccc(NC(=S)N2CCCC2)cc1 | -1.21% (inactive)
64 | CCN(CC)CCNC(=O)c1ccc(NS(=O)(=O)c2ccc3c(c2)OCCO3)cc1 | 2.7% (inactive)
65 | COc1ccc(C(=O)NC(=S)Nc2ccc(Cl)cn2)cc1OC | -1.11% (inactive)
66 | CCOc1ccc(OCC)c(-c2c(=O)n(OCc3ccc(Cl)cc3)c3ccccc3[n+]2[O-])c1 | -2.89% (inactive)
67 | Cc1ccc(OCC(=O)Nc2ccc(-c3nnc(-c4ccco4)o3)cc2)cc1 | 28.8% (active)
68 | c1ccc(-n2ncc3c(N4CCCC4)ncnc32)cc1 | 8.89% (inactive)
69 | COc1ccc(C(=O)Nc2nc(-c3ccc(OC)cc3)c(-c3ccc([N+](=O)[O-])cc3)s2)cc1 | 9.79% (inactive)
70 | O=c1[nH]c(/C=C\c2cccc(C(F)(F)F)c2)nc(O)c1[N+](=O)[O-] | -0.44% (inactive)
71 | CN(C)c1ccnc2sc3c(=O)n(Cc4ccccc4)cnc3c12 | -5.28% (inactive)
72 | C/C(=N\NC(N)=S)c1ccncc1 | -1.83% (inactive)

Row | SMILES | max response
73 | Cc1nn(-c2ccccc2)c(C)c1/C=N/NC(=O)CSc1nc2ccccc2c(=O)n1-c1ccccc1 | -2.06% (inactive)
74 | COc1ccccc1CNC(=O)C1CCN(S(C)(=O)=O)CC1 | -1.24% (inactive)
75 | CCOc1cccc(-n2nnnc2-c2ccc(OC)cc2)c1 | -3.31% (inactive)
76 | O=C(Cn1ncc(N2CCCC2)c(Br)c1=O)c1ccc(Cl)cc1 | 21.9% (active)
77 | CCN(CC)C(=O)COc1coc(CN2CCN(Cc3ccccc3)CC2)cc1=O | -3.15% (inactive)
78 | CC(C)(C)C1CCc2c(sc3nc(SCC(N)=O)nc(N)c23)C1 (centres undefined) | 28.1% (active)
79 | O=C(c1ccc(Cn2cc([N+](=O)[O-])cn2)o1)N1CCCC1 | -2.92% (inactive)
80 | O=C(NCc1ccccc1)C1=C[C@@H](c2ccc(C(F)(F)F)cc2)C[C@@H](OCc2ccc(CO)cc2)O1 | 6.43% (inactive)
81 | CC(=O)N1CCC(C(=O)OCc2ccc(Cl)cc2)(c2ccccc2)CC1 | 1.9% (inactive)
82 | COc1ccc(N2CCN(C(=O)CN3C(=O)COc4ccccc43)CC2)cc1 | -4.68% (inactive)
83 | O=C1NCC(=O)N(Cc2ccccc2)/C1=C/c1ccccc1 | -7.39% (inactive)
84 | CCCn1cc(S(=O)(=O)c2ccc(C)cc2)c(=O)c2cc(OCC)ccc21 | -2.9% (inactive)
85 | COc1ccc(C2/C=C\CN(CC(C)C)CC(=O)N2Cc2ccc(F)cc2)cc1 (centres undefined) | -4.65% (inactive) and -3.5% (inactive)
86 | COc1ccc(NC(=S)NCC2CCN(c3ccc(OC)cc3)C2)cc1 (centres undefined) | 1.9% (inactive)
87 | O=C(COc1ccc2c(C(F)(F)F)cc(=O)oc2c1)Nc1ccc2c(c1)OCCO2 | 5.22% (inactive)
88 | O=C(CN1CCSCC1)N/N=C/c1ccc(Cl)cc1 | 11.3% (inactive)
89 | COc1cc(-c2n[nH]c(=S)n2Cc2ccccc2)cc(OC)c1OC | -3.31% (inactive)
90 | Cc1ccc(C(=O)NCC(=O)OCC(=O)NC2CCCCCCC2)cc1 | -2.63% (inactive)
91 | Cc1ccc(C(=O)CCC(=O)N(C)CC(=O)Nc2c(Cl)cccc2Cl)cc1 | 1.06% (inactive)
92 | C/C(=N\NC(=O)CNc1cccc2ccccc12)c1ccc(Br)s1 | -2.1% (inactive)
93 | Cc1cc(Cl)ccc1OCCCC(=O)Nc1cccc(-n2cnnn2)c1 | 1.51% (inactive)
94 | COc1ccc(/C=N/OCc2ccccc2C#N)c(OC)c1 | 38% (active)
